Data on 33 compounds can be found in PubChem BioAssay AID651812 (National Center for Advancing Translational Sciences (NCATS), 2012).

Structures are written as SMILES. Hit rate of the full screen: of about 2,100 compounds, about 650 (31%) were called active. Roughly 16% stayed inconclusive and do not appear here. Calls come from the whole dose curve; as a rule, active = well fitted inhibition curve with a large enough effect; inconclusive = small, poorly fitted or top-dose-only effect; inactive = flat fitted curve, though single readings scatter. The list shows a part of the results. Where a call stands in place of a potency, no number is given.
Potency is the fitted concentration of half-maximal effect.

This experiment is described as follows: qHTS for inhibitors of Vif-A3G interactions: Cherry picks. Note: nearly all actives have a fitted effect of over 80% in size. As to conditions: HeLa A3G-eYFP + Vif (tagged APOBEC3G with the HIV-1 protein that degrades it), 24 h; Potency: eYFP fluorescence increase; series mostly up to 36.9 µM. The method, boiled down: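 HeLa cells stably expressing A3G-eYFP and Vif, cultured overnight then exposed to compounds at several concentrations for 24 hours at 37 C, 5% CO2; cellular yellow fluorescence (488 nm ex, 500-530 nm em) imaged on Acumen, MG132 positive control.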
For the compound `ClCC1NCC(c2ccccc2Cl)c2c1[nH]c1ccccc21` (stereo not drawn), the Potency entry was “inactive”. Turning to `Nc1nc2n[nH]nc2c(=O)[nH]1`, the Potency result was “inactive”. For the compound `Nc1c(C(=O)Nc2ccc(F)cc2)sc2nc(-c3cccs3)cc(C(F)(F)F)c12`, the Potency is 1.84 µM (active).

On to `COc1ccc2ccccc2c1C1NC(=O)c2ccccc2N1` (stereo not drawn), for which the Potency result was “inactive”. Take `NNC(=O)c1cc2sccc2s1`: the Potency result is “inactive”. Regarding `Cn1c(=S)c2[nH]c(SCCN3CCCC3)nc2n(C)c1=O`, the Potency entry is “inactive”.

On to `Cc1ccc(-c2nc3sc(C#N)c(N)n3c(=O)c2C#N)cc1`, for which the Potency was 18.4 µM (active). Consider `Clc1ccccc1C1CC(c2ccccc2)=Nc2ccccc2N1` (stereo not drawn), for which the Potency entry is “inactive”.

For the compound `COc1cc(OC)c(/C=C/c2ccnc3ccccc23)c(OC)c1`, the Potency result is “inactive”.

As to `CCOc1ccccc1C(=O)Nc1ccsc1C(=O)OC`, the Potency result was “inactive”.

For `Cc1ccc(F)c(S(=O)(=O)NC(=O)C2(C)CCN2C(=O)Cc2ccc(Cl)cc2Cl)c1` (stereo not drawn), the Potency result is “inactive”. As for `O=C(CSc1ccccc1)Nc1nc2ccccc2[nH]1`, the Potency entry was “inactive”. As for `COc1ccccc1Nc1cc2cc(Br)ccc2c(=O)[nH]1`, the Potency result is “inactive”. In the case of `N#Cc1c(-c2ccc(F)cc2)c(-c2ccc(F)cc2)nn(CCO)c1=O`, the Potency is 12.5 µM (active). On to `COc1ccccc1NS(=O)(=O)c1cc([N+](=O)[O-])ccc1N/N=C/c1c[nH]c2ccccc12`, for which the Potency was 16.4 µM (active).

`Cc1ccc(-c2cc(NC=O)c3ncc(-c4cccc(C(=O)N(C)C)c4)n3c2)cc1`: the Potency entry was “inactive”. For the compound `Cc1noc(C)c1COc1cccc(C(=O)OCC(=O)N2CC(=O)Nc3ccccc32)c1`, the Potency result is “inactive”. With `Cc1onc(-c2c(F)cccc2Cl)c1C(=O)O/N=C(\N)c1ccc([N+](=O)[O-])o1`, the Potency entry is “inactive”.

Take `Cc1c(C(=O)N2CCOCC2)[nH]c2c1C(=O)CC(c1ccccc1Cl)C2` (stereo not drawn): the Potency entry was “inactive”. Turning to `N#Cc1ccc(-c2cccs2)nc1SCc1c(F)cccc1Cl`, the Potency result was “inactive”. Turning to `CN1/C(=C/C=C(/C#N)C(N)=O)C(C)(C)c2ccccc21`, the Potency entry was “inactive”. Consider `CCN1C(=O)/C(=C/c2ccc(N3CCCC3)cc2)NC1=S`, for which the Potency was 10.3 µM (active). For `O=C1c2cccc3c(N4CCCCC4)ccc(c23)C(=O)N1c1ccccc1O`, the Potency is 1.3 µM (active). As to `CC(=O)c1cc(NC(=O)c2ccc(Cl)cc2)c(=O)oc1/C=C/N(C)C`, the Potency was 11.2 µM (active). `CCc1ccc2nc(SCC(=O)Nc3ccccc3N3CCOCC3)c(C#N)cc2c1`: the Potency entry is “inactive”. The value for `CCOC(=O)COn1c(=O)c(-c2ccc(Br)cc2)[n+]([O-])c2ccccc21` was “inactive”. In the case of `COc1ccccc1N1C(=O)C(Cl)=C(Nc2ccccc2O)C1=O`, the Potency was 16.4 µM (active). In the case of `C=CCN1C(=O)c2cccc3c(N4CCCCC4)ccc(c23)C1=O` it was 20.6 µM (active); in that of `CCN(CC)c1ccc(/C=C(/C#N)c2nc3ccccc3[nH]2)c(OC(C)C)c1`, 0.58 µM (active); in that of `O=C(Cn1ncc(Cl)c(Cl)c1=O)Nc1ccc2c(c1)OCO2`, “inactive”. Consider `COc1cc(C(=O)NCC(=O)N2CCN(S(=O)(=O)c3cc(C)ccc3C)CC2)cc(OC)c1OC`, for which the Potency result was “inactive”. In the case of `CN(C)c1ccc(/C=C(\C#N)c2nc3ccccc3c(=O)[nH]2)cc1` it was 0.58 µM (active); in that of `CC1(C)Cc2nc3sc4c(SCC(=O)NCc5ccco5)ncnc4c3cc2CO1`, “inactive”.
